Results on 17 compounds are retold here after PubChem BioAssay (NCATS).

Molecules are shown by their SMILES. Records with an inconclusive call do not appear. The source made the active and inactive calls. Unless noted, the call rests on the fitted dose curve; in most records, active means well fitted curve in the direction sought with a large enough effect; inconclusive means small, poorly fitted or top-dose-only effect, or another doubt; inactive means no such curve, though single readings can be large; an effect the other way counts as inactive or inconclusive.

A short description of assay [1]: High-throughput drug toxicity screening in the BPDCN cell line Gen2.2 (AID 1224824; call rule not given here;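 further: cells exposed to compounds for 48 h before reading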). The note with it: Gen2.2 BPDCN cells; at 45.8 µM (top of the series) unless noted. A digest of the protocol: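 Seed 500 exponentially growing Gen2.2 cells/well; add compounds by pin tool; incubate 48 h, 37 °C, 5% CO2; add CellTiter-Glo, 15 min RT; read luminescence. % activity vs DMSO (100%) and bortezomib (0%).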

Assay [2] can be described thus: High-throughput drug toxicity screening in the BPDCN cell line Cal-1 (AID 1224825; call rule not given here). As to conditions: Cal-1 BPDCN cell viability, qHTS; at 45.8 µM (top of the series) unless noted. A digest of the protocol: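 Exponentially growing Cal-1 cells, 500 per well in phenol red-free RPMI with 10% FBS, were exposed to compounds for 48 h at 37 °C, 5% CO2. Viability was read by CellTiter-Glo luminescence and normalised to DMSO (100%) and 9.2 uM bortezomib (0%).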
On the technique in general: In qHTS, concentration-response curves come from the screen itself.

Assay [3] in a line: qHTS assay for measurement of the activity of small molecule inhibitors on Zika virus induced Caspase-3 activity in human iPSC derived neural progenitor cells (hNPCs) (AID 1224857). Further: nearly all actives have a fitted effect of over 65% in size. Further: potency means the concentration at half of the fitted maximal effect. A digest of the protocol:
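Values are percent inhibition of virus-induced caspase-3/7 signal, scaled between uninfected cells and ZIKV-infected cells. Infection used 2 FFU/cell for 6 h after 1 h compound exposure.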

Assay [4] can be described thus: qHTS assay for measurement of the activity of small molecule inhibitors on Zika virus induced Caspase-3 activity in human astrocytoma cells (AID 1224859). Further: potency means the concentration at half of the fitted maximal effect. A digest of the protocol: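 Compound added 1 h pre-infection; ZIKV 2 FFU/cell on SNB-19 cells, 6 h, 37 C/5% CO2. Caspase-Glo 3/7 luminescence; values as % inhibition of ZIKV-induced caspase activity.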
Assay [5] can be described thus: qHTS Screen of the MIPE 4.0 Collection Against Ewings Sarcoma (RDES) (AID 1259252). Further: nearly all actives have a fitted effect of over 35% in size. Further: potency means the concentration at half of the fitted maximal effect. A digest of the protocol:
(§1)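 Compound titrations go onto adherent log-phase cells 4 h after seeding, incubate 48 h at 37C, then CellTiter-Glo luminescence reports viability relative to DMSO and cell-free controls.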

Assay [6] can be described thus: qHTS Screen of the MIPE 4.0 Collection Against Ewings Sarcoma (TC71) (AID 1259253). Further: nearly all actives have a fitted effect of over 40% in size. Further: potency means the concentration at half of the fitted maximal effect. A digest of the protocol: as §1
Assay [7] can be described thus: qHTS Screen of the MIPE 4.0 Collection Against Ewings Sarcoma (EW8) (AID 1259255). Further: nearly all actives have a fitted effect of over 35% in size. Further: potency means the concentration at half of the fitted maximal effect.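 On viability: 100% = DMSO-treated cells and 0% = medium-only wells without cells.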 A digest of the protocol:
as §1

The nature of assay [8]: qHTS Screen of the MIPE 4.0 Collection Against Ewings Sarcoma (TC32) (AID 1259256). Further: nearly all actives have a fitted effect of over 45% in size. Further: potency means the concentration at half of the fitted maximal effect. A digest of the protocol:
as §1

Assay [9] is described as follows: P-glycoprotein substrates identified in KB-3-1 adenocarcinoma cell line, qHTS therapeutic library screen (AID 1346986). Further: nearly all actives have a fitted effect of over 60% in size.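 Further: potency means the concentration at half of the fitted maximal effect; potency is for cytotoxicity meaning loss of cell viability.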 A digest of the protocol: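 Resistance attributable to P-gp was assessed by comparing AC50 in KB-8-5-11 with parental KB-3-1 and by tariquidar reversal. Cells were exposed 72 h and viability read by CellTiter-Glo.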
Assay [10] can be described thus: P-glycoprotein substrates identified in KB-8-5-11 adenocarcinoma cell line, qHTS therapeutic library screen (AID 1346987). Further: nearly all actives have a fitted effect of over 65% in size. A digest of the protocol:
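Steps: plate 500 KB-8-5-11 cells/well in DMEM + 10% FCS (colchicine removed); pin compounds in dose-response; incubate 72 h, 37 degree C, 5% CO2; add CellTiter-Glo, 5 min; read luminescence.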

For `C[C@]12CCC(=O)C=C1[C@@H]1CC1[C@H]1[C@H]3[C@@H]4C[C@H]4[C@@]4(CCC(=O)O4)[C@@]3(C)CC[C@H]12` (stereo not given in full), in [1], the cell viability, % of control (lower = more cytotoxic) was found to be 75.3%. Further, the viability (% of control) in assay [2] worked out at 92.9%. Moreover, the Potency result in assay [3], in [4], in assay [5], in assay [6], in assay [7] and in assay [8] was “inactive” each time.

In the case of `CC1=C(C(=O)Nc2cc3cn[nH]c3cc2F)C(c2ccc(Cl)cc2F)N=C(c2ccnc(Cl)c2)N1` (stereo not given), the cell viability, % of control (lower = more cytotoxic) in [1] stood at 4.15%. The viability (% of control) in assay [2] was found to be 3.35%. For the same compound, the Potency entry in assay [3] and in [4] was “inactive” throughout. In addition, the Potency in [5] was 18.7 µM (active); in assay [6], 14.8 µM (active); in assay [7], 26.4 µM (active); in assay [8] it was 16.6 µM (active); in assay [9] it was 20.6 µM (active).

Consider `CON=C(C(=O)N[C@@H]1C(=O)N2C(C(=O)O)=C(CSC(=O)c3ccco3)CS[C@H]12)c1csc(N)n1`, for which the cell viability, % of control (lower = more cytotoxic) in assay [1] worked out at 7.56%. In assay [2], the viability (% of control) was 8.07%. The Potency result in assay [3], in assay [4], in [5], in assay [6], in assay [7] and in [8] was “inactive” in each case. Further, the Potency entry in [9] and in [10] was “inactive” each time.

On to `N#Cc1c(C2CCNCC2)cc(-c2c(O)cccc2OCC2CC2)nc1N`, for which, in assay [1], the cell viability, % of control (lower = more cytotoxic) was found to be 7.25%. Further, in assay [2], the viability (% of control) was 5.17%. In addition, the Potency result in [3] and in assay [4] was “inactive” throughout. Further, the Potency in assay [5] was 14.8 µM (active); in [6], 10.5 µM (active); in [7], 14.8 µM (active); in [8], 14.8 µM (active).

Consider `CC(C)N(CC[C@H](c1ccccc1)c1cc(CO)ccc1O)C(C)C`, for which the cell viability, % of control (lower = more cytotoxic) in assay [1] was 145%. Moreover, in assay [2], the viability (% of control) is 101%. The Potency entry in assay [3], in [4], in assay [5], in assay [6], in assay [7] and in assay [8] was “inactive” throughout. Also, the Potency result in [9] and in assay [10] was “inactive” each time.

On to `COc1cc(CCc2cc(NC(=O)c3ccc(N4C[C@@H](C)N[C@@H](C)C4)cc3)n[nH]2)cc(OC)c1`, for which the cell viability, % of control (lower = more cytotoxic) in assay [1] was 14%. Besides, the viability (% of control) in assay [2] is 4.08%. In addition, the Potency result in assay [3] and in assay [4] was “inactive” in each case. For the same compound, the Potency in assay [5] was 18.7 µM (active); in [6], 16.6 µM (active); in assay [7], 16.6 µM (active); in [8], 13.2 µM (active).

Consider `CC1(C)O[C@@H]2C[C@H]3[C@@H]4CCC5=CC(=O)C=C[C@]5(C)[C@@H]4[C@@H](O)C[C@]3(C)[C@]2(C(=O)CO)O1`, for which the cell viability, % of control (lower = more cytotoxic) in assay [1] was 97.8%. In addition, the viability (% of control) in assay [2] came to 46.1%. Also, the Potency entry in [3], in assay [4], in assay [5], in assay [6], in [7] and in assay [8] was “inactive” each time. For the same compound, the Potency result in assay [9] and in assay [10] was “inactive” each time.

Take `COc1cccc2c1C(=O)c1c(O)c3c(c(O)c1C2=O)C[C@@](O)(C(=O)CO)C[C@H]3O[C@H]1C[C@H](N)[C@H](O)[C@H](C)O1`: the cell viability, % of control (lower = more cytotoxic) in assay [1] worked out at 6.45%. For the same compound, the viability (% of control) in [2] was found to be 4.57%. The Potency result in assay [3], in assay [4] and in assay [8] was “inactive” in each case. Besides, the Potency in assay [5] was 0.187 µM (active); in assay [6], 0.0743 µM (active); in assay [7], 0.0264 µM (active).

Consider `CC(=O)OCC(=O)[C@@]1(O)CC[C@H]2[C@@H]3CCC4=CC(=O)CC[C@]4(C)[C@@H]3C(=O)C[C@@]21C`, for which the cell viability, % of control (lower = more cytotoxic) in [1] turned out to be 108%. Further, the viability (% of control) in assay [2] is 111%. Further, the Potency result in [3], in assay [4], in assay [5], in assay [6], in assay [7] and in assay [8] was “inactive” throughout.

Consider `O=C1c2c(O)cccc2[C@@H]([C@@H]2O[C@H](CO)[C@@H](O)[C@H](O)[C@H]2O)c2cc(CO)cc(O)c21`, for which the cell viability, % of control (lower = more cytotoxic) in assay [1] amounted to 185%. For the same compound, in assay [2], the viability (% of control) turned out to be 123%. In addition, the Potency entry in assay [3], in assay [4], in assay [5], in assay [6], in [7] and in assay [8] was “inactive” in each case. Moreover, the Potency entry in [9] and in assay [10] was “inactive” throughout.

In the case of `O=C(O)C=Cc1ccc(Cn2ccnc2)cc1`, the cell viability, % of control (lower = more cytotoxic) in [1] amounted to 243%. The viability (% of control) in assay [2] is 124%. Moreover, the Potency result in assay [3], in assay [4], in assay [5], in assay [6], in assay [7] and in assay [8] was “inactive” throughout. For the same compound, the Potency entry in [9] and in assay [10] was “inactive” in each case.

On to `COc1ccc2cc([S+]([O-])Cc3ncc(C)c(OC)c3C)nc2c1`, for which the cell viability, % of control (lower = more cytotoxic) in assay [1] amounted to 70.5%. For the same compound, the viability (% of control) in [2] came out at 107%. Moreover, the Potency result in [3], in assay [4], in assay [5], in assay [6], in [7] and in assay [8] was “inactive” each time. In addition, the Potency result in [9] and in assay [10] was “inactive” in each case.

As for `Cc1[nH]c(C=C2C(=O)Nc3ccccc32)c(C)c1CCC(=O)O`, in assay [1], the cell viability, % of control (lower = more cytotoxic) came out at 12.9%. Further, the viability (% of control) in assay [2] worked out at 5.24%. Further, the Potency is 16.6 µM (active) in [3]; 11.8 µM (active) in assay [4]; 0.209 µM (active) in assay [5]; 0.296 µM (active) in assay [6]; 0.235 µM (active) in [7].

Turning to `FC(F)(F)c1ccc(Nc2nc3ccc(Oc4ccnc(-c5ncc(C(F)(F)F)[nH]5)c4)cc3[nH]2)cc1`, the cell viability, % of control (lower = more cytotoxic) in assay [1] is 14.5%. Also, in assay [2], the viability (% of control) was 24.9%. Further, the Potency entry in [3] and in assay [4] was “inactive” in each case. The Potency was 11.8 µM (active) in [5], 13.2 µM (active) in assay [6], 11.8 µM (active) in assay [7] and 9.35 µM (active) in [8].

For `CCOC(=O)N1CCN([N+]([O-])=NOc2ccc([N+](=O)[O-])cc2C#N)CC1`, the cell viability, % of control (lower = more cytotoxic) in [1] amounted to 17.2%. In addition, in [2], the viability (% of control) is 10.9%. Moreover, the Potency result in assay [3] and in [4] was “inactive” in each case. The Potency in [5] was 2.09 µM (active); in [6] it was 2.64 µM (active); in assay [7] it was 2.35 µM (active); in assay [8], 2.64 µM (active).

With `NS(=O)(=O)OC[C@@H]1C[C@@H](n2ccc3c(N[C@H]4CCc5ccccc54)ncnc32)C[C@H]1O`, in assay [1], the cell viability, % of control (lower = more cytotoxic) came to 6.59%. The viability (% of control) in assay [2] stood at 2.9%. Besides, the Potency entry in assay [3] and in assay [4] was “inactive” in each case. Further, the Potency was 0.332 µM (active) in [5], 0.264 µM (active) in assay [6], 0.132 µM (active) in [7] and 0.148 µM (active) in [8].

In the case of `CCN1CCN(C(=O)N[C@H](C(=O)N[C@@H]2C(=O)N3C(C(=O)O)=C(CSc4nnnn4C)CS[C@@H]23)c2ccc(O)cc2)C(=O)C1=O`, the cell viability, % of control (lower = more cytotoxic) in assay [1] is 149% [at 15.3 µM]. For the same compound, the viability (% of control) in [2] was 113% [at 15.3 µM]. Also, the Potency entry in assay [3], in assay [4], in [5], in assay [6], in [7] and in assay [8] was “inactive” each time. Also, the outcome in assay [9] and in [10] was “inactive [at 9.29 µM]” in each case.
